The test system of the assay is HepG2. Briefly: GSK_TCMDC: Percent inhibition of human HepG2 cell line. Test compounds present at 10uM. The assay is classed as functional.
Consider `O=C(NCC1CCN(CCN2CCc3ccc4c(c3C2)OCO4)CC1)c1ccc(-c2ccc(C(F)(F)F)cc2)cc1`, for which the Inhibition was determined as 66%. In turn, `Cc1cccc(-c2nc3[nH]c(=O)cc(NC(=O)C(C)C)n3n2)c1` returned an Inhibition of 0%. In the case of `CNc1nc(N/N=C/c2cc3c(cc2[N+](=O)[O-])OCO3)nc(Nc2cccc(C(F)(F)F)c2)n1` it was 0%; in that of `COc1ccccc1-c1[nH]c2ccccc2c1CN1CCC(c2c(C)cccc2C)CC1`, 49%; in that of `Cc1cc(OCC2CCCO2)c2cc(NC(=O)C(=O)Nc3ccc4nc(C)cc(OCC5CCCO5)c4c3)ccc2n1` (stereo not given), 7%.

The molecule `Cc1[nH]c(C)c(-c2ccc(C#Cc3ccc(F)cc3F)cc2)c(=O)c1Br` displayed an Inhibition of 11%. The figure for `Cc1cc(Nc2ccc(C)c(Cl)c2)n2ncnc2n1` is 6%; for `COc1cccc2c1CCN(CCN1CCC(NC(=O)c3ccc(-c4cccc(Cl)c4Cl)cc3)CC1)C2` it is 47%. For the molecule `COc1ccc(N2C(=O)C3C(C2=O)C2(C)c4ccccc4C3(C)c3ccccc32)c([N+](=O)[O-])c1` (stereo not given), the Inhibition amounted to 11%. `COc1ccc2nccc([C@@H](O)CN3CCC(NCc4cc5ccccc5nc4O)CC3)c2c1.Cl`: the Inhibition came to 0%. In the case of `COc1ccc(-c2ccc(NC(=O)c3ccc(Cl)cc3)cc2)cc1CN(C)CCN(C)C.O=C(O)C(F)(F)F` it was 37%. The figure for `CCOC(=O)c1c(C)noc1Nc1cccc(C)c1C` is 8%; for `O=C(N[C@H]1CCCC[C@H]1C(=O)O)c1ccccc1` it is 7%; for `COc1cc2c(cc1COc1ccccc1)CCN1Cc3cc(OC)c(OC)cc3CC21` (stereo not given) it is 0%.

On to `CCC[C@@H](/C=N/N(C)C(=O)OC(C)(C)C)NC(=O)[C@H](CC(C)C)NC(=O)c1cc2cccc(OC)c2o1`, for which the Inhibition was determined as 5%. The figure for `Cc1cccc2nc(-c3cccc(-c4cccc(NC(=O)C(C)CN5CCN(C)CC5)c4)c3)[nH]c12` (stereo not given) is 17%.

Molecule `Nc1ncc(-c2ccc(F)cc2)c2ccc(-c3cccc(F)c3)cc12` displayed an Inhibition of 34%. As for `Cc1cc(CN2CCCN(c3ccc4c(c3)CCN(Cc3ccc(-c5ncc[nH]5)cc3)CC4)CC2)n(C)n1`, the Inhibition is recorded as 5%.

`COc1ccc(NS(=O)(=O)c2cccc(C(=O)Nc3ccc(C(F)(F)F)cc3)c2)cc1N1CCN(CC(C)C)CC1.O=C(O)C(F)(F)F` came in with an Inhibition of 5%. Molecule `CN1CCN(c2ccnc3ccc(NC(=O)Nc4ccccc4Br)cc23)CC1.Cl` gave an Inhibition of 4%. In the case of `CCc1cc2c3c(N)nc(N)nc3ccc2n1CC` it was 62%; in that of `CN1CCN(Cc2cccc(-c3ccc4c(Nc5ccc(Oc6ccccc6)cc5)ccnc4c3)c2)CC1`, 41%.

`CCCn1c(O)nnc1SCC(=O)Nc1cc(Cl)ccc1Cl` had an Inhibition of 0%. The figure for `Cc1noc(C)c1-c1ccc2c(Nc3ccccc3C(C)(C)C)c(C(=O)NCc3cccc4ccccc34)cnc2c1.Cl` is 4%; for `CS(=O)(=O)c1ccc(Nc2ncc(-c3ccc(S(C)(=O)=O)cc3)c(OCC(F)(F)F)n2)cc1` it is 0%; for `O=C(NCC1COc2ccccc2O1)c1cnc2c(c1)nc(-c1c[nH]c(-c3ccccc3)n1)n2CCSCc1c(F)cccc1Cl` (stereo not given) it is 6%. The figure for `CN1CCCN(Cc2ccc(-c3cccc(NC(=O)c4ccc(C#N)cc4)c3)cc2)CC1.O=C(O)C(F)(F)F` is 29%; for `CN(C)CC(=O)NCC(NCCCNc1cc(=O)c2ccccc2[nH]1)c1cc(Br)cc(Br)c1` (stereo not given) it is 6%; for `CN1CCN(c2cccc(-c3nnc(-c4cccc(OCC(=O)NCc5ccc(C(F)(F)F)cc5)c4)o3)c2)CC1` it is 10%. The figure for `Cc1ccc(Nc2nc3cc(Nc4ccnc(Nc5ccc(CS(C)(=O)=O)cc5)n4)ccc3o2)cc1` is 54%.

In the case of `COc1ccc2nc(/N=C3\NC(c4ccccn4)(c4ccccn4)C(=O)N3C)[nH]c2c1`, the Inhibition worked out at 65%. The figure for `COc1cc(NC(=O)/C=C/c2cc(F)cc(F)c2F)cc(OCCN2CCC(O)(c3ccccc3)CC2)c1.O=C(O)C(=O)O` is 54%; for `CCCOc1ccc(C(=O)Nc2nonc2-c2ccc(OC)c(OC)c2)cc1` it is 0%; for `CCCCCCN(CCCCCC)CC(O)c1c(OC)ccc2ccccc12.Cl` (stereo not given) it is 18%. The figure for `O=C(Cc1ccccc1)NC(c1ccc(Cl)cc1)c1ccc2cccnc2c1O` (stereo not given) is 50%; for `CC(=O)Oc1cc(C(=O)Nc2ccc(Cl)cc2)cc2ccccc12` it is 16%; for `Cc1cc(O)c(-c2cc(C(=O)Nc3cccnc3)[nH]n2)cc1C` it is 12%. In the case of `CC(C)c1sc(N2CCN(C)CC2)nc1C(=O)Nc1cccc2c1CCCC2.O=C(O)C(F)(F)F` it was 3%; in that of `CS(=O)(=O)O.FC(F)(F)COc1ccc(CCNCCCCNCCc2ccc(OCC(F)(F)F)c3ccccc23)c2ccccc12`, 100%. For the molecule `Cn1c(=O)c2cc(C(=O)NCCCN3CCCCCC3)sc2c2ccccc21`, the Inhibition turned out to be 32%.

Broadly, the Inhibition is the share of the control response that was lost under treatment. A higher Inhibition goes with a response far below the control.
